The structures appear in SMILES notation. Hit rate of the full screen: of about 310,000 compounds, about 14,000 (4.5%) showed an effect of 50% or more. The effect is printed as a negative number. The list comes from a sample in which strong results are over-represented; it also holds similar structures and randomly drawn compounds.
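Further: peak tail current of the secondary pulse compared with the same well before compound.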

The assay deals with human ether-à-go-go-related gene (hERG) potassium channel (human, UniProt Q12809). Kind of assay: primary screen, population patch clamp on CHO cells stably expressing hERG; higher = less effect of the substance.
Sequence of human ether-à-go-go-related gene (hERG) potassium channel (Q12809 whole entry, looked up): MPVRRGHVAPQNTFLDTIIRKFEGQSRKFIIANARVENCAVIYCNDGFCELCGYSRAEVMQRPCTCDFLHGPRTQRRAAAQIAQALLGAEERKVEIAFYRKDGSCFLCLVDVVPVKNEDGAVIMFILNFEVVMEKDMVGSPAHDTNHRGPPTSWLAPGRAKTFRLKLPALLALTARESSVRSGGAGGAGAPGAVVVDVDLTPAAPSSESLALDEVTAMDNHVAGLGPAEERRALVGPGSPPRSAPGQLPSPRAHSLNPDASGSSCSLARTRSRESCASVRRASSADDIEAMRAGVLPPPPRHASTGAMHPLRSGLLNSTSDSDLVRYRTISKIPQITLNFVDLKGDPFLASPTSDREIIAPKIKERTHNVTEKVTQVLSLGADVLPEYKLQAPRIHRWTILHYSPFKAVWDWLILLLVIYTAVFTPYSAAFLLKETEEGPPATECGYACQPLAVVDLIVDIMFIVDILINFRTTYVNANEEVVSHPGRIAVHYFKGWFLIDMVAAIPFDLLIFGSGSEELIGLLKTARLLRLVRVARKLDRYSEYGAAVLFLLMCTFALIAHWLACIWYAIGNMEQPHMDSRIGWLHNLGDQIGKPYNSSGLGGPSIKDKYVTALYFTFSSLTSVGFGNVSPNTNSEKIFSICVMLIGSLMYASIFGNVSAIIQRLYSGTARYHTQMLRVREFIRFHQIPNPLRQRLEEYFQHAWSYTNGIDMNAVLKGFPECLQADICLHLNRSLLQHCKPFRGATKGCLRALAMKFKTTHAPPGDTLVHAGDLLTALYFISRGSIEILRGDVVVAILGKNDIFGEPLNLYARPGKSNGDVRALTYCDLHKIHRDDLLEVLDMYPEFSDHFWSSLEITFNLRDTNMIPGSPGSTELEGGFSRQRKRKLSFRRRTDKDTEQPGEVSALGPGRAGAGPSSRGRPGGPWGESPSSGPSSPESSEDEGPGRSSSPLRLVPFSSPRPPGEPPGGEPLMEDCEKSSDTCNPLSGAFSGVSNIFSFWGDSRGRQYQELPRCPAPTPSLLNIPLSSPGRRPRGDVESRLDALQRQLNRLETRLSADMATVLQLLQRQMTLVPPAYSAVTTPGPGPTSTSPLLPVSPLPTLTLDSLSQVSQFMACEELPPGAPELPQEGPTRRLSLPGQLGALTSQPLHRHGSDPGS
As for `O=S(=O)(c1ccc2ccccc2c1)N1CCN(S(=O)(=O)N2CCOCC2)CC1`, the “hERG current change (%, negative = inhibition) at 10uM” value was -0.31%. Then `CCCN1CCC(=O)N([C@H](CO)Cc2ccccc2)CC1`, with 0.476%. Then `CCCc1ccc(-c2cc(C(=O)N3CCN(c4ccccn4)CC3)c3ccccc3n2)cc1`, with 13.4%; and `Cc1c(Cl)cccc1NC(=O)CSc1nc2ncc(Cl)cc2[nH]1`, with 17.7%; and `COc1ccc(C(=O)C2CCCN(Cc3sc(N4CCCC4)nc3Cl)C2)c(OC)c1` (stereo not drawn), with -49.7%. Then `Cc1cc(OCCCn2ccnc2)ccc1[N+](=O)[O-].O=C(O)C(=O)O`, with -2.51%; and `COc1ccc(CCN(C)C2CCCN(S(=O)(=O)c3ccc(C)cc3)C2)cc1OC` (stereo not drawn), with -78%; and `C=C(C)c1cccc(C(C)(C)NC(=O)N2CCN(C/C=C/c3ccccc3)CC2)c1`, with -62.9%. In the case of `O=C(CN1CCC(NC(=O)Nc2ccc(F)cc2)CC1)Nc1ccccc1[N+](=O)[O-]`, the “hERG current change (%, negative = inhibition) at 10uM” value is listed as -51%. Then `COc1ccccc1Nc1nc(-c2sc(NC(=O)CC(C)C)nc2C)cs1`, with 5.43%; and `COc1cc(NC(=O)c2cc(C(C)C)on2)c(OC)cc1Cl`, with 3.16%; and `CCOC(=O)C1CCCC(NS(=O)(=O)c2ccc(NC(C)=O)cc2)C1` (stereo not drawn), with -2.41%. Then `O=CN1CCN(CC(O)Cn2c3ccccc3c3ccccc32)CC1` (stereo not drawn), with -23.6%. Then `COc1nnc(-c2ccc(C)cc2)c2ccccc12`, with 5.93%; and `CCO[C@@H]1OC(C(=O)Nc2ccccc2)=C[C@H](C)[C@H]1CCCO`, with 1.08%. With `Cc1ccc(NC(=O)CCSc2nnc3ccccn23)cc1`, the “hERG current change (%, negative = inhibition) at 10uM” value is 2.6%.

As to `O=C(NCc1ccc2c(c1)OCO2)C1CC(=O)N(CCc2ccc(Cl)cc2)C1` (stereo not drawn), the “hERG current change (%, negative = inhibition) at 10uM” value is on record as -54.1%. Then `CCN(CC)CCCNC(=O)c1c(O)c2cc(F)cc3c2n(c1=O)C(C)CC3.Cl` (stereo not drawn), with -50.5%. Then `Cc1ccccc1C(=O)Nc1ccccc1N1CCCCC1`, with 8.11%; and `O=C(O)c1ccccc1-c1ccccc1C(=O)Nc1ccccc1-c1ccccc1`, with 19.8%.

With `c1ccc2c3c([nH]c2c1)C1(CCNCC1)NCC3`, the “hERG current change (%, negative = inhibition) at 10uM” value is on record as -6.06%. Then `CCOC(=O)c1c(-c2ccccc2)oc2ccc(O)c(CN3CCOCC3)c12`, with -37%. Then `O=C(Nc1ccccc1N1CCN(C(=O)c2ccc(Cl)cc2)CC1)c1ccc2c(c1)OCO2`, with -46.8%; and `COc1cc(CN(C)CC2CCCN(CCc3cccc(C(F)(F)F)c3)C2)ccc1O` (stereo not drawn), with -62.8%; and `CC(Sc1nnc2ccccn12)C(=O)Nc1ccc(Cl)cn1` (stereo not drawn), with -1.5%. In the case of `COc1ccc2cc(C(=O)C3CCCN(Cc4ccccn4)C3)ccc2c1` (stereo not drawn), the “hERG current change (%, negative = inhibition) at 10uM” value was -66.2%. Then `O=C(Nc1ccc(Br)cc1Cl)c1cnccn1`, with 5.88%. Then `CC(=O)c1cccc(NC(=O)C(NC(C)C)c2ccccc2)c1` (stereo not drawn), with 10.5%.

Take `COc1cc(C(=O)NCCN2CCOCC2)cc(OC)c1OC`: the “hERG current change (%, negative = inhibition) at 10uM” value was 8.25%. Then `CC(=O)O.CC(=O)Oc1ccc2c(c1)OC(c1ccccc1)CC21CC(C)(C)NC(=O)N1` (stereo not drawn), with 3.82%.

For the origin of these results see article PMC4336329 (PLoS ONE, 2015).
